Bioassay records: PubChem, National Center for Advancing Translational Sciences (NCATS)
The sample as a whole holds a higher share of hits than the screen did.
Pf Dd2 growth = blocks in vitro growth of P. falciparum Dd2; P. falciparum Dd2 growth, SYBR Green, 72 h; Potency, µM (series often up to 28.9 µM), hits mostly inhibitors; 120,000 tested, 4.3% active; active means well fitted inhibition curve with a large enough effect; further: nearly all actives have a fitted effect of over 65% in size
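Infected erythrocytes (Dd2, 0.3% parasitemia, 2.5% hematocrit final) are added to compound in RPMI-1640/Albumax II medium, grown 72 h at 37C in low oxygen, then lysed with saponin/Triton-X containing SYBR Green and read by fluorescence.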
Hits are given with their value; – = inactive; ! = not confirmed by another sample; [ ] = remark or other dose.

SMILES	Pf Dd2 growth
CSc1ccc(-c2nc(CN3CCCC(CO)C3)c(C)o2)cc1 (stereo unspecified)	–
C[S+](=O)([O-])N1CCC2(CC1)CC(Cc1ccccc1)=NO2	–
O=C1CC(c2n[nH]c(C3CCOCC3)n2)CN1Cc1cccnc1 (stereo unspecified)	–
CN(Cc1ccc2nsnc2c1)C(=O)c1ccc(N2CCCC2=O)cc1	–
CCN(CC)C(=O)Cn1cc(SCC(=O)Nc2cccc(C)c2)c2ccccc21	–
CC(C)[C@]1(O)CN(S(=O)(=O)c2ccc3c(c2)CCC(=O)N3)C[C@H]1C	–
CCCCN(CC)C(=O)C1CCC(CNS(=O)(=O)c2cccc3nsnc23)CC1 (stereo unspecified)	2.8µM
Cc1ccc(C(=O)N2CCCCCCNC(=O)[C@@H]3C[C@@H](c4nc(C(C)C)no4)C[C@@H]32)s1	–
CC(C)=CCN1CCNC(=O)C1CC(=O)O (stereo unspecified)	–
CC1=C(C(=O)Nc2cccnc2)C(c2ccccc2Cl)n2nc(-c3ccccc3)nc2N1 (stereo unspecified)	–
COc1ccc(-c2ccc3c(c2)C(=O)N2CCN(C(=O)COc4ccccc4)C[C@@H]2C(=O)N3)cc1	–
Cc1cccc(C(=O)NCCc2noc(-c3cccnc3)n2)c1	–
Cc1ccc(C(=O)N2CCC(n3cc(-c4nc(C(C)C)no4)nn3)C2)cc1C (stereo unspecified)	–
CO[C@H]1C[C@@H](O)C12CCN(C(=O)c1oc(COc3ccccc3)cc1C)CC2	–
Cc1cccc(C)c1-c1nc(C(=O)NCc2ccc3c(c2)OCO3)n2ccccc12	–
Fc1ccc2oc([C@H]3CCN(CC4CCCCC4)C3)nc2c1	–
CN1CCC(Cn2ccc3c(N4CCOCC4)nc(-c4ccc5cn[nH]c5c4)cc32)CC1	3.5µM
CC(=O)Nc1ccc(C2(C(=O)N(C)Cc3ccccc3)CCCCC2)cc1	–
O=c1c(-c2cccs2)ccc2n1C[C@H]1C[C@@H]2CN(Cc2cc3ccccc3o2)C1	–
COc1nccc(N2CCC(CC(=O)NCc3ccccc3F)CC2)n1	–
COc1ccc(F)cc1S(=O)(=O)NC1CCc2nnc(C)n2CC1 (stereo unspecified)	–
CC1(C(=O)N2CCN(c3ncccn3)CC2)CCOCC1	–
NCc1ccccc1-c1cnc2ccccc2c1	10µM
CC(C)NC(=O)N1CCOc2ccc(CCC(=O)NC3CCS(=O)(=O)C3)cc2C1 (stereo unspecified)	–
COCCn1c(C)cnc1CC1CCCN(C(=O)C2(c3ccc(OC)cc3)CC2)C1 (stereo unspecified)	–
SMILES	Pf Dd2 growth
O=C(CN1CC2CC(C1)[C@H]1CCCC(=O)N1C2)NCCC1=CCCCC1 (stereo partly specified)	–
CCC(=O)N1CCc2cc(Br)cc(S(=O)(=O)CCC(=O)Nc3ccc(Cl)cc3)c21	5µM
COCCc1noc([C@@H]2CN(C3CCCCCC3)C[C@H]2CO)n1	–
COC(=O)[C@@H]1Cc2c([nH]c3ccccc23)[C@H]2C[C@@H](NCCNC(C)=O)C[C@@H](c3ccccc3F)N21	–
COc1ccc(CN2CCCC(c3nn(-c4ccccc4)c(=O)[nH]3)C2)cc1 (stereo unspecified)	–
CC(=O)N1CC2(CCN(CCc3ccccn3)CC2)CC1C(=O)O (stereo unspecified)	–
CN(C)c1nccnc1OC1CCN(C(=O)CCc2ccccc2)C1 (stereo unspecified)	–
O=C(NCCc1ccccc1)N1CCc2nn(Cc3ccccc3)c(=O)n2CC1	–
COC(=O)[C@@H]1Cc2c([nH]c3ccccc23)[C@H]2C[C@@H](NCCN3CCOCC3)C[C@@H](c3ccc(F)cc3)N21	–
Cn1cnnc1CC1CCCN(S(=O)(=O)c2ccc3c(c2)C(C)(C)C(=O)N3)C1 (stereo unspecified)	–
COc1ccc2nc(C[C@@H]3C[C@@H](C(C)C)[C@H](CNCc4ccc(NC(C)=O)cc4)C=C3C)[nH]c2c1	–
CC(C)=CCn1c(-c2ccccc2Cl)cn2cc(C(=O)NCC(C)O)nc2c1=O (stereo unspecified)	10µM
CCN1CCN(Cc2c(O)ccc3c(=O)c(Oc4ccccc4C(C)C)c(C(F)(F)F)oc23)CC1	0.063µM
N#Cc1ccc(C(=O)N2CCC(Cc3nc(-c4ccccc4)n[nH]3)C2)cc1 (stereo unspecified)	–
OCCCn1cnc(-c2ccccc2)c1-c1ccc(-c2ccn[nH]2)o1	–
CC(=O)NC[C@H]1CCN(C(=O)c2ccc(C(F)(F)F)cc2)C[C@H]1N(C)C	–
CCCc1nnc(C[C@@H]2C[C@@H](C(C)C)[C@H](CN3CC[C@H](NC(C)=O)C3)C=C2C)o1	5µM
COc1cccc(CN2Cc3nc(-c4cc(Cl)ccc4OC)ccc3OCC2=O)c1	–
CC(C)c1nc2c(c(-c3ccc(O)cc3)n1)CN(C(=O)N(C)C)CC2	–
CCCNC(=O)O[C@@H]1CC[C@]2(C)[C@H](CC[C@@H](O)[C@H]2CC(=O)N2CCCC2)[C@]1(C)CO	–
CC1=C(C(N)=O)C(c2cccc(C)c2)n2nc(-c3ccc(Cl)cc3)nc2N1 (stereo unspecified)	–
CNC(=O)[C@@H]1C[C@H](Oc2cccnc2)CN1C(=O)c1ccc(OC)c(F)c1	–
CCC1=C(C(=O)OC)C(c2cccc(C)c2)N2C(CC(=O)Nc3ccc(OC)cc3)=CSC2=N1 (stereo unspecified)	3.2µM
Cc1nc(CC2CCN(Cc3cc4n(n3)CCNC4)CC2)no1	–
COc1ccc(C(=O)N[C@@H]2CCC[C@@H]2C(=O)N2CCN(c3ccccc3F)CC2)cc1	10µM
SMILES	Pf Dd2 growth
Cc1cc(=O)n(CC(=O)NCc2ccc(F)cc2)c(N2CCc3ccccc3C2)n1	–
Cc1ccc(S(=O)(=O)NC[C@H]2OC[C@@H](NCc3ccncc3)[C@@H]2O)cc1	–
OC(COc1ccccc1CNCCc1ccccc1)CN1CCSCC1 (stereo unspecified)	1.6µM
NC(=O)c1ccccc1NC(=O)CN1c2ccccc2S(=O)(=O)c2ccccc21	10µM
COc1cccc(NC(=O)c2sc3nc(C)c(C(=O)Nc4ccc(C)cc4C)c(-c4ccco4)c3c2N)c1	3.2µM
COc1ccc(C2Cn3nnc(-c4nc(-c5ccc(Cl)cc5)no4)c3CO2)cc1 (stereo unspecified)	–
Cc1noc(-c2nc(-c3ccc(N(C)C)cc3)no2)n1	–
Cn1cncc1-c1nnc([C@H]2CCN(Cc3ccc(Cl)cc3)C2)o1	–
N#Cc1cccc(C(=O)N2CCNc3cnc(Nc4cccc(F)c4)nc3C2)c1	–
COC(=O)N1CCC2(C1)C(=O)N(CCc1ccccc1)c1ccccc12 (stereo unspecified)	13µM!
Cc1nc(C(C)C)sc1C(=O)N1CCCC(OCc2ccccn2)C1 (stereo unspecified)	–
COc1ccc(N2CCN(c3nc(C(=O)NCc4cccc(C)c4)cs3)CC2)cc1	3.2µM
COc1cccc(-c2cc3c(=O)n(CCNC(=O)c4ccccc4OC)ccn3n2)c1	–
CCc1ccc(S(=O)(=O)N(C)CC2CCOCC2)cc1	–
O=C(Nc1ccc(N2CCC(NCC(c3ccncc3)N3CCOCC3)CC2)cc1)C1CCCC1 (stereo unspecified)	–
